{
  "source": "paper PMC13541613",
  "about": "“GHT-SELEX demonstrates unexpectedly high intrinsic sequence specificity and complex DNA binding of many human transcription factors”",
  "data": [
    {"molecular_target": "ZNF721 DBD2 (Homo sapiens, UniProt Q8TF20-2 395-923)", "sequence (Q8TF20 383-911)": "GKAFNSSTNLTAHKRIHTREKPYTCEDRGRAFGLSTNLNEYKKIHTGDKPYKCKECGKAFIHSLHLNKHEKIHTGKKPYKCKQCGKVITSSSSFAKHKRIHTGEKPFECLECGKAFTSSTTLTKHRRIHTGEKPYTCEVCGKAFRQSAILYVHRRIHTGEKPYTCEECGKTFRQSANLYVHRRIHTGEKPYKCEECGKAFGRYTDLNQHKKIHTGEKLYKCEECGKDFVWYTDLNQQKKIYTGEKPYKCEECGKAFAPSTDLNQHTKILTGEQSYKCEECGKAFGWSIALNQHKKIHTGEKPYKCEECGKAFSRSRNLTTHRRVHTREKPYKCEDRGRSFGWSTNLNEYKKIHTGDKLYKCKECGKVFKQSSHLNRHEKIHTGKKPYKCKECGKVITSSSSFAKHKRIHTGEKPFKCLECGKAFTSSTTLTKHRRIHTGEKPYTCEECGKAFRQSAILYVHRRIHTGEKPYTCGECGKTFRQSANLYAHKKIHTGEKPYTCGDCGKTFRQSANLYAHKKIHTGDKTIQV", "assay": "HT-SELEX; 20 mM HEPES pH 7, 140 mM KCl, 5 mM NaCl, 1 mM K2HPO4, 2 mM MgSO4, 100 uM EGTA, ZnSO4, 0.1% Tween20; room temperature, 1 h; high values mean tight binding", "details": "protein: ivt; tags: eGFP (N-terminal); dsDNA, one strand shown", "procedure,_shortened": "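A tagged transcription factor, either full-length or its DNA-binding-domain fragment, was made in HEK293 lysate or cell-free extract, immobilised on beads and incubated with a randomized 40-base DNA library for 1 h at room temperature in HEPES/KCl low-stringency buffer containing Tween20. Washed beads were heat-eluted, and the bound DNA was PCR-amplified over successive cycles and Illumina-sequenced at ~3 million 60 bp reads per sample. The binding signal is the relative k-mer count in selected reads, where a higher value means tighter binding.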", "units": {"binding signal": "relative 10-mer count"}, "values": [
      {"sequence": "CCTCCCCCCA", "binding signal": 0.0036},
      {"sequence": "CTCCCACCAC", "binding signal": 0.00599},
      {"sequence": "CACCGCCACC", "binding signal": 0.00384},
      {"sequence": "CACCCACCCC", "binding signal": 0.003},
      {"sequence": "CAGCATACCC", "binding signal": 0.909},
      {"sequence": "ACCACCCCAC", "binding signal": 0.00479},
      {"sequence": "CACCCACCTC", "binding signal": 0.00312},
      {"sequence": "ACACCCACCC", "binding signal": 0.00336},
      {"sequence": "CCCGACCCCA", "binding signal": 0.0012},
      {"sequence": "CACCCCCTCC", "binding signal": 0.00719},
      {"sequence": "CCCCCTCCAC", "binding signal": 0.00479},
      {"sequence": "CCACACCCAC", "binding signal": 0.00515},
      {"sequence": "CCCCTCCGCC", "binding signal": 0.003},
      {"sequence": "CCGCCACCAC", "binding signal": 0.0036},
      {"sequence": "ACCGCCACCC", "binding signal": 0.00192},
      {"sequence": "ACCCCCAACC", "binding signal": 0.00479},
      {"sequence": "AAAAACAAGC", "binding signal": 0.0483},
      {"sequence": "ACCCACCTCC", "binding signal": 0.00527},
      {"sequence": "CTCCCCACCC", "binding signal": 0.00395},
      {"sequence": "CCCTCCACCA", "binding signal": 0.00659},
      {"sequence": "CGCCCACCAC", "binding signal": 0.00384},
      {"sequence": "CCGCCACCCA", "binding signal": 0.00276},
      {"sequence": "CACCCGCCCA", "binding signal": 0.0024},
      {"sequence": "CACCACCGCC", "binding signal": 0.00324},
      {"sequence": "CACACCCCCC", "binding signal": 0.0018},
      {"sequence": "CCCTCCTCCC", "binding signal": 0.00479},
      {"sequence": "CCACCACCCA", "binding signal": 0.00671},
      {"sequence": "CCACGCCACC", "binding signal": 0.00443},
      {"sequence": "CGCCCCGCCC", "binding signal": 0.00132},
      {"sequence": "CACCACCCCC", "binding signal": 0.0024},
      {"sequence": "AGGGGGGGTG", "binding signal": 0.00252},
      {"sequence": "CACCCCAACC", "binding signal": 0.00407},
      {"sequence": "CCCCGCCCGC", "binding signal": 0.0018},
      {"sequence": "CCCCACACCC", "binding signal": 0.00443},
      {"sequence": "CACCCTCCCC", "binding signal": 0.00312},
      {"sequence": "CGCCCACCCC", "binding signal": 0.00252},
      {"sequence": "CCTCCACCCC", "binding signal": 0.00455},
      {"sequence": "GACCCACCCC", "binding signal": 0.0018},
      {"sequence": "CCCACCTACC", "binding signal": 0.00659},
      {"sequence": "CAAAACAGCA", "binding signal": 0.205}
    ]}
  ]
}
